This is a sample that favours compounds with a hit; in the whole collection about 6% have one here.
D3 ag = qHTS of D3 Dopamine Receptor Agonist: qHTS; AID 652048, 2013; max activation, %; actives 0.58% (n = 410,000); D3R DiscoveRx beta-arrestin cells, luminescence, 90 min; D(3) dopamine receptor (Homo sapiens), P35462; in the data active means max activation above about 30%; further: 0% is about no effect
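Cells at 1500/well, incubated overnight, then treated with pinned compounds (dopamine as control) for 90 min at 37 degrees C. DiscoveRx reagent added for 30 - 60 minutes at room temperature; luminescence read.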
D1 antag = Antagonist of Human D 1 Dopamine Receptor: qHTS; D(1A) dopamine receptor (Homo sapiens), P21728; HEK293 TREx D1 cells, calcium flux, dopamine EC80; hits give low values; activity change, negative = inhibition, % at 10 µM; actives 3.2% (n = 360,000); AID 504652, 2011; in the data active means activity change below about -30%; further: on the % scale 0 is the no-effect control and ±100 the full control effect
Target sequence (P21728 whole entry, looked up): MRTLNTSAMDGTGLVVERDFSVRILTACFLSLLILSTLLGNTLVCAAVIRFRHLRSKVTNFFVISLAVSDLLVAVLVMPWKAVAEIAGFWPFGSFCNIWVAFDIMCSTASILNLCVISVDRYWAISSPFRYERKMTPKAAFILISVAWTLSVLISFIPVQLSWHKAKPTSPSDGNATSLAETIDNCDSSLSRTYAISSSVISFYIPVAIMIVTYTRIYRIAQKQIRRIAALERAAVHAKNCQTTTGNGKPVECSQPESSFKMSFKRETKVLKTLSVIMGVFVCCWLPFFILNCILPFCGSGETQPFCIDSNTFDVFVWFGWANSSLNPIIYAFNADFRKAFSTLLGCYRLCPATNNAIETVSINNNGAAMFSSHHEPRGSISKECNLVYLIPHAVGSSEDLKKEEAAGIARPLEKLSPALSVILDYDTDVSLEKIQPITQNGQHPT
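Antagonism measured as reduced calcium response to an EC80 dopamine addition following 180 s compound pre-read; cells were inducible HEK293 Trex D1 plated overnight at 30 C, read kinetically at 1 cycle/sec.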
D1 agonist = Allosteric Agonists of the Human D1 Dopamine Receptor: qHTS | D(1A) dopamine receptor (Homo sapiens), P21728 | HEK293 T-REx D1 cells, calcium flux, agonist mode | activation, % at 2 µM | actives 1% (n = 360,000); in the data active means activation above about 30%; further: 0% is about no effect
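Tetracycline-induced HEK293 TREx D1 cells, force-coupled to calcium signalling, were dye-loaded with a no-wash calcium kit. Compound was pin-added after a 10 s baseline. Fluorescence was read kinetically at 1 cycle/s for 180 s, with calcium rises flagged as agonism.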
DRD3 antagonist = qHTS of D3 Dopamine Receptor Antagonist: qHTS | D3R cells, DiscoveRx beta-arrestin luminescence, antagonist mode; hits give low values | max response, negative = inhibition, % | actives 2.5% (n = 360,000) | AID 652054, 2013; in the data active means max response below about -50%; inconclusive means no clear call, values can overlap the other calls; further: on the % scale 0 is the no-effect control and ±100 the full control effect
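Cells expressing the human receptor were seeded at 1500 cells/well, incubated overnight at 37 degrees C in 5% CO2, then exposed to library compounds with dopamine controls for 90 minutes at 37 degrees C before luminescent detection.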
D1 PAM = Potentiators of Human D1 Dopamine Receptor: qHTS. potentiation, % at 10 µM. HEK293 TREx D1 cells, calcium flux, dopamine EC20 potentiation. D(1A) dopamine receptor (Homo sapiens), P21728. actives 0.036% (n = 360,000); in the data active means potentiation above about 30%; further: 0% is about no effect
* marks the source's active call; other numbers are inactive results; u = inconclusive; x = no result shown.

SMILES	D3 ag	D1 antag	D1 agonist	DRD3 antagonist	D1 PAM
CC1=NN(C(=O)c2ccc(Cl)cc2)C(O)(c2ccccc2)C1 (centres undefined)	9.5	3.5	2.1	28.1	-4.3
CCN1CCN(c2cc(C)c3cc(NC(=O)c4cc(Br)ccc4Cl)ccc3n2)CC1	-16.0	-10.3	2.4	x	-1.1
Cc1ccccc1NC(=O)COC(=O)c1ccc(CSc2ccc(Cl)cc2)cc1	10.8	-15.3	178.7*	42.5	-13.1
C[C@H]1CN([C@@H](C)CO)S(=O)(=O)c2ccc(Br)cc2O[C@H]1CN(C)C(=O)c1cccnc1	0.4	x	x	-8.6	x
Cc1cc(N2CCN(C)CC2)ccc1NC(=O)c1ccc(-c2ccc(Cl)cc2)o1	-9.7	-61.9*	16.2	-19.9	-4.3
O=C(CCc1ccccc1)Nc1cc2c(cc1Cl)OCCO2	-0.1	-30.0*	0.4	-1.1	-7.3
Cc1noc(C)c1COC(=O)c1cnc(Cl)c(Cl)c1	3.8	-42.4*	7.0	0.1	-4.3
CN1CCN(CC(=O)N2CCn3c4c(c5cc(C6CCCCC6)ccc53)CCCC42)CC1 (centres undefined)	3.2	-37.9*	25.1	-65.3*	-15.6
Cc1cc(Br)ccc1OCCCCN1CCC(C)CC1	-27.2	-10.1	11.2	-75.7*	-6.2
CN1CCN(C(=O)c2cc3ccccc3oc2=O)CC1	0.3	-5.8	2.2	8.3	-4.5
Cc1cc2c(cc1S(=O)(=O)N(C)CC(=O)Nc1ccc(C#N)cc1)OCC(=O)N2	9.4	-54.9*	2.2	x	-4.8
C=C(C)COc1ccc(-c2[nH]ncc2-c2ccccc2OC)c(O)c1	-3.2	-11.8	6.9	-63.2*	-5.0
CCCCCC1NC(=O)NC1CCCCCC(=O)O (centres undefined)	6.6	-7.8	1.5	5.2	1.8
COc1cc(C(=O)OCC(=O)N2CCCC2)cc(OC)c1OC	3.8	-41.7*	2.7	15.9	-4.0
COC(=O)c1ccc(N2CCN(S(=O)(=O)c3ccc(C)cc3)CC2)c([N+](=O)[O-])c1	2.4	-16.3	7.1	12.4	-4.7
Cc1cnc(C(=O)O)c[n+]1[O-]	-11.6	x	x	x	x
Cc1c(C(=O)c2ccc(F)cc2)c2ccccn2c1CCc1ccccn1	0.4	-53.6*	1.2	10.9	-12.7
CC(=O)NCCCc1nc2ccccc2n1Cc1ccccc1C	-8.3	5.5	42.5*	-5.6	-11.8
CCOC(=O)N1CCC(Nc2c(NCCCN(CC)CC)c(=O)c2=O)CC1	2.7	-7.2	1.8	-11.4	x
O=C(C[C@H]1C[C@H](C(=O)N2CCCCC2)[C@@]2(CCc3ccccc3)c3[nH]c4cc(-c5ccco5)ccc4c3CCN2C1=O)NCCC1=CCCCC1	-11.8	x	x	-22.3	x
COc1cccc(C2C=C(c3ccc(C)cc3)Nc3c(C(=O)Nc4ccc(F)cc4)cnn32)c1OC (centres undefined)	-7.1	-9.8	6.3	x	-7.0
Cc1[nH]n(-c2cccc(Cl)c2)c(=O)c1-c1ccccc1	-1.6	-4.7	1.3	-51.9*	-1.9
COc1ccc(S(=O)(=O)N2CCN(C(=O)c3ccc([N+](=O)[O-])o3)CC2)cc1	1.6	-5.2	-0.8	0.3	-8.2
Cc1noc(-c2ccc(C(F)(F)F)cc2)c1NC(=O)Nc1ccc(Cl)cc1	-0.5	-41.8*	24.8	100.2	-13.2
CN(C)C(=O)C(=O)c1c(-c2ccccc2)cc2ccccn12	2.5	-8.1	0.3	13.0	0.2
SMILES	D3 ag	D1 antag	D1 agonist	DRD3 antagonist	D1 PAM
Cc1nn(Cc2cccc(C(=O)NC3CCCCC3)c2)c(C)c1Cl	-1.0	-9.9	2.9	-50.6*	0.1
C#CCOCCOCCOCCNc1nc(N2CCN(C(=O)CCCCCCCCCCNC(=O)Cn3cc(CCCCCN)nn3)CC2)nc(N2CCN(C(=O)CCCCCCCCCCNC(=O)[C@@H](CCC(=O)O)n3cc(CCCCCN)nn3)CC2)n1	-2.8	0.0	39.0*	11.1	-9.1
O=C(Nc1cccc(F)c1)NC1CC2CCCC(C1)N2C1CC1 (centres undefined)	-10.1	-34.3*	2.7	0.0	-10.4
COC(=O)C1=C(C)N(Cc2ccccc2)C(=NCCc2ccccn2)N[C@H]1c1cccc(C(F)(F)F)c1	-22.9	-15.5	34.3*	-20.4	-4.9
CC(C)NC(=O)C1C(c2ccccc2)=Nc2ccccc2N1C(=O)c1ccc(C(F)(F)F)cc1 (centres undefined)	-16.2	x	x	u	x
Nc1nonc1-n1nnc(C(=O)N/N=C/c2ccccc2)c1CSc1ccccc1	25.5	-23.5	4.3	1.3	-8.5
OCC[C@@H]1C[C@H](O)[C@@H](O)[C@@]2(Cc3ccccc3CO2)O1	-21.2	-68.9*	0.1	-24.6	-0.1
CC(=O)c1cc2c(cc1NC(=O)CSc1nc3ccccc3o1)OCO2	-1.0	-35.5*	2.1	30.8	7.3
CN(C)S(=O)(=O)c1ccc2c(c1)nc(CCC(=O)NCCc1ccc(Cl)cc1)n2C	0.4	-4.6	-0.2	4.1	-7.5
O=C(CN1C(=O)CSc2ccc(S(=O)(=O)N3CCCC3)cc21)Nc1cccc(Cl)c1	0.1	2.2	2.8	x	-1.9
CC1CCN(CCCNC(=O)c2ccc3c(=O)n(Cc4ccc(Cl)cc4)c(=S)[nH]c3c2)CC1	-10.7	0.0	12.2	-9.5	-7.6
COC(=O)c1ccccc1NC(=O)NC1CCCCC1	3.2	-44.2*	4.8	8.5	-5.1
CCN(CC)C(=O)CSc1nc2c(sc(=S)n2-c2ccc(C)cc2C)c(=O)[nH]1	8.1	-40.6*	0.8	11.9	-4.3
Cc1ccc2c(c1)N(C(=O)Nc1cccc3c1CCCC3)CCO2	-13.6	-8.7	0.8	x	1.3
O=c1ccc2c(-c3ccccc3)c3ccc(O)cc3oc-2c1	12.0	-3.8	-0.2	33.3	8.2
O=C(c1cccc(F)c1)N1CCCC(C(=O)N2CCCCCC2)C1 (centres undefined)	-1.1	3.1	0.4	-7.1	0.6
CCOc1ccccc1OCCNC1CCCC1	-7.0	2.5	0.5	-106.1*	-1.9
O=C(Nc1ccnn1C1CCN(C/C=C/c2ccccc2)CC1)c1ccccc1Cl	-13.4	9.7	15.6	2.3	-0.1
CCCC(=O)N1CCN(c2ccc(NC(=O)c3cc4ccccc4o3)cc2Cl)CC1	34.9*	-46.9*	10.8	-3.6	-8.8
COc1cc(OC)c(NC(=O)Cn2cnc3nc4c(cc3c2=O)CCCC4)cc1Cl	8.0	-7.7	-1.5	x	1.8
COc1ccc(CCN2CC(C(=O)OCC(=O)N(C)Cc3ccccc3)CC2=O)cc1OC (centres undefined)	2.0	-34.6*	2.4	8.6	-8.4
Cc1ccc(OCC(=O)Nc2ccc(S(=O)(=O)N3CCN(C)CC3)cc2)cc1	1.1	-23.7	11.2	-2.5	-10.2
CCCCNCC1CCCO1 (centres undefined)	4.5	-90.5*	3.7	5.7	-6.3
Cc1[nH]nc2c1C(c1ccc(-c3ccc(Cl)cc3)o1)C(C#N)=C(N)O2 (centres undefined)	-3.5	-3.3	2.7	-2.1	-4.3

Bioassay records from PubChem.
